In the library only some 4.6% were active in any assay of this set; here they are far more common.
PfHsp90 set2: growth inhibition of yeast expressing Plasmodium Hsp90 | inhibition, % at 9.4 µM | 0.32% of 310,000 active | S. cerevisiae expressing PfHsp90, BacTiter-Glo ATP, 48 h; yeast lacking PDR1 and PDR3 efflux regulators;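 active = every replicate shows inhibition above about 80%, whatever the replicate mean, limit read from the data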;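 note: 0% = DMSO neutral controls and 100% = 20 µM radicicol positive controls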
tim10-1 inh: tim10-1 yeast growth inhibition; S. cerevisiae tim10-1 ts strain growth, BacTiter-Glo, 24 h; inhibition, % at 20 µM; 2.2% of 330,000 active; AID 463190;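 active = inhibition of at least 40%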;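 note: mutant grown at 25 °C; 0% = DMSO wells with yeast and 100% = wells holding no yeast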
TIM10 inh: growth inhibitors of TIM10 yeast strain | S. cerevisiae TIM10 strain growth, BacTiter-Glo luminescence, 24 h | 1.4% of 330,000 active | AID 463195 | inhibition, % at 10 µM;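 active = inhibition of 40% or more at the single tested concentration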;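 note: wild-type TIM10 isogenic control strain grown at permissive 25 °C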
tim23-1 inh: inhibits growth of tim23-1 mutant yeast | S. cerevisiae tim23-1 growth, BacTiter-Glo luminescence, 24 h | inhibition, % at 20 µM | 1.3% of 330,000 active | AID 463212;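 active = growth inhibition of the mutant yeast at or above 50%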;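 note: temperature-sensitive mutant grown at 25 °C; plate controls were DMSO-treated mutant yeast for no effect and medium wells lacking yeast for full effect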
SKKanGAS inh: SKKanGAS growth inhibition; S. pyogenes SKKanGAS, kanamycin growth, BacTiter-Glo, 6 h; inhibition, % at 7.5 µM; 1.3% of 300,000 active; AID 1662;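 active = mean replicate score, as percent of positive control median, at least 50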;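 note: strain carries kanamycin resistance gene driven by streptokinase promoter and grows in 40 µg/ml kanamycin; loss of luminescence reflects streptokinase promoter inhibition or plain growth inhibition; 0% = median of DMSO wells and 100% = positive control at its reference dose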
NLRP3 yeast inh: blocks the NALP3 inflammasome reconstituted in yeast. Yeast reconstituted NLRP3/ASC/caspase-1, beta-gal luminescence, 24 h. inhibition, % at 10 µM. 0.39% of 330,000 active. AID 2825;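 active = inhibition of 50% or more; inactive = inhibition below 50%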;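 note: plate controls were induced DMSO wells for no effect and uninduced yeast grown without galactose for full effect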
tim10-1 confirm: confirmation of tim10-1 mutant yeast growth inhibitors | shares compounds with tim10-1 inh | S. cerevisiae tim10-1 ts strain growth, BacTiter-Glo, 24 h | inhibition, % at 20 µM | 56% of 7,400 active | AID 463213;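 active = inhibition of yeast growth at or above a set limit in either of two repeat tests at 20 µM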;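 note: tim10-1 mutant grown at permissive 25 °C to find synthetic lethal compounds; 0% = DMSO yeast wells and 100% = medium wells without yeast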
tim10 confirm: TIM10 yeast growth inhibition, confirmed; 63% of 4,600 active; S. cerevisiae tim10 strain growth, BacTiter-Glo luminescence, 24 h; inhibition, % at 10 µM; shares compounds with TIM10 inh;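 active = inhibition of yeast growth at or above a set limit in either of two replicates at 10 µM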;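 note: this counterscreen used the strain with wild-type TIM10; 0% = yeast with DMSO and 100% = medium wells lacking yeast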
tim23-1 confirm: confirmation of tim23-1 mutant yeast growth inhibitors | shares compounds with tim23-1 inh | S. cerevisiae tim23-1 growth, BacTiter-Glo luminescence, 24 h | inhibition, % at 20 µM | 83% of 4,400 active;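 active = inhibition above about 39% in either of two replicate wells at 20 µM, limit read from the data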;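 note: temperature-sensitive tim23-1 mutant grown at 25 °C; 0% = DMSO wells with yeast and 100% = medium wells without yeast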
Numbers without * were called inactive; ? = inconclusive; nt = no result shown.

SMILES	PfHsp90 set2	tim10-1 inh	TIM10 inh	tim23-1 inh	SKKanGAS inh	NLRP3 yeast inh	tim10-1 confirm	tim23-1 confirm	others
Clc1ccc(/C(Cc2nc3ccccc3[nH]2)=N\Nc2ccccc2)cc1	-30	46*	56*	53*	90*	31	22	45*	tim10 confirm=56*
CC(OC(=O)c1ccccc1Oc1ccccc1)C(=O)NC1CC1 (stereo not given)	7	-5	-8	16	2	8	nt	nt
CCCn1nc(NC(=O)c2cccs2)c2cc3ccc(C)cc3nc21	5	-4	-3	-2	3	21	nt	nt
CCOc1ccc(Nc2nc(N)c3ccccc3n2)cc1	75	62*	46*	57*	60*	39	65*	65*	tim10 confirm=50*
COC(=O)c1cccc(NS(=O)(=O)c2ccc(OC)c(C(=O)N3CCOCC3)c2)c1C	-10	-17	-9	9	7	2	nt	nt
COc1ccc(NC(=O)COC(=O)c2c3c(nc4ccccc24)CCCC3)cc1	nt	21	20	1	9	22	nt	nt
N/C(=N/OC(=O)c1ccccc1Cl)c1ncc([N+](=O)[O-])s1	-3	49*	62*	55*	29	11	50*	15	tim10 confirm=73*
Cc1ccc(C2CC(c3cccs3)=NN2C(=O)CSC2=NN3CCCC(=O)N=C3S2)cc1 (stereo not given)	2	50*	45*	57*	12	10	44*	60*	tim10 confirm=40*
COc1ccccc1-c1oc2ccccc2c1C#CCCO	5	3	-7	27	nt	45	nt	nt
O=C(NC(=S)Nc1ccccc1N1CCCCC1)c1ccco1	-11	49*	52*	54*	-10	-43	37*	51*	tim10 confirm=-18
Cc1cccc(/C(N)=N/OC(=O)c2ccco2)c1	-3	42*	26	59*	-5	3	32*	43*
Cc1ccc(/C(N)=N/OC(=O)C23CC4CC(CC(C4)C2)C3)cc1	nt	58*	85*	80*	13	4	42*	67*	tim10 confirm=86*
CCOC(=O)c1[nH]c2ccc(OC)cc2c1NC(=O)c1ccccc1C(=O)O	0	4	14	-3	12	14	nt	nt
COC(=O)Nc1ccc(S(=O)(=O)NNC(=O)c2c(O)c3ccccc3n(C)c2=O)cc1	1	-3	-22	7	19	1	nt	nt
CC(=O)c1cccc2c(O)c(C3=Nc4ccccc4C3=O)[nH]c12	-25	73*	63*	88*	?	9	57*	90*	tim10 confirm=-28
O=C(Cc1cccs1)N/N=C\c1ccc([N+](=O)[O-])s1	-58	-64	-42	2	-1	25	nt	nt
O=C1[C@H]2[C@@H](c3ccc(F)cc3)N3C(=O)N(c4ccc(Br)cc4)C(=O)[C@@]3(Cc3ccccc3)[C@H]2C(=O)N1C1CCCCC1	0	16	1	30	8	0	nt	nt
O=C(Nc1ncc2c(n1)-c1ccccc1OC2)c1ccc(F)cc1	nt	33	24	40	-5	9	nt	nt
O=[N+]([O-])c1cc(Br)c(OCc2nnc(-c3ccccc3)o2)c(Br)c1	15	7	14	6	2	20	nt	nt
Cc1cccc(N2CCN(c3nc4ccccc4n4cnnc34)CC2)c1C	-29	70*	53*	64*	14	17	17	72*	tim10 confirm=42*
Cc1ccc(C(OCC(O)CNC(C)c2ccccc2)c2ccccc2)cc1 (stereo not given)	8	62*	59*	54*	7	21	61*	39*	tim10 confirm=52*
CCN1/C(=C/c2ccc3cccc(C)c3[n+]2CC)Sc2ccccc21	-15	64*	77*	68*	52*	6	74*	72*	tim10 confirm=79*
O=C(Nc1nc2c(Cl)c(Cl)ccc2s1)C1CC1	-1	11	19	1	2	43	nt	nt
CC1CCCC(NS(=O)(=O)c2ccc3c(c2)OCCO3)C1C (stereo not given)	0	57*	34	52*	7	36	48*	59*
Cc1ccc(Cc2cnc(NC(=O)C3CCCO3)s2)cc1 (stereo not given)	9	24	19	33	4	20	nt	nt
SMILES	PfHsp90 set2	tim10-1 inh	TIM10 inh	tim23-1 inh	SKKanGAS inh	NLRP3 yeast inh	tim10-1 confirm	tim23-1 confirm	others
COc1ccccc1C(=O)O[C@H]1[C@H](Cc2ccccc2)NS(=O)(=O)[C@H]2C[C@@H]3C=C[C@]12O3	5	9	-7	13	nt	6	nt	nt
COc1ccc(Br)cc1/C=c1\sc2nc(-c3ccco3)nn2c1=O	-15	54*	42*	53*	12	4	44*	55*	tim10 confirm=38*
Cc1ccc(S(=O)(=O)/N=C2\C=C(Nc3ccc(O)cc3)C(=O)c3ccccc32)cc1	5	64*	40	51*	nt	22	74*	70*
Cc1nn(Cc2ccccc2)c(C)c1C(=O)OCC(=O)c1cc(C)n(C2CC2)c1C	-16	40	32	44	-2	6	nt	nt
NC(=O)CN1CCN(c2nc(-c3ccc(F)cc3)cs2)CC1	19	18	1	3	-2	8	nt	nt
COCCNC(=O)/C(C#N)=C/c1ccc(-c2ccc(OC)cc2[N+](=O)[O-])o1	9	-13	-6	-8	7	-9	nt	nt
O=C(c1ccc([N+](=O)[O-])cc1[N+](=O)[O-])n1cnc2ccccc21	-2	69*	59*	73*	3	16	76*	84*	tim10 confirm=52*
O=C(C1CC1)N1CCc2cc(S(=O)(=O)N3CCOCC3)ccc21	11	10	-7	10	10	-16	nt	nt
O=C(CSc1nc2ccccc2o1)Nc1cc(C(F)(F)F)ccc1N1CCOCC1	-22	39	20	17	2	15	nt	nt
Clc1cccc(Cl)c1/C=C/c1nc2ccccc2[nH]1	11	45*	65*	85*	2	38	34*	88*	tim10 confirm=53*
Cc1csc(SCC(=O)Nc2ccc(Cl)cn2)n1	-1	8	19	-15	0	29	nt	nt
O=C1C(Cl)=C(NCCCO)C(=O)c2ccccc21	-3	29	25	30	6	21	nt	nt
COc1ccccc1C/C(N)=N/OC(=O)COc1cc(C)cc(C)c1C	-9	65*	73*	78*	5	-3	70*	81*	tim10 confirm=68*
S=C(NCCc1ccc(Cl)cc1)Nc1ccc(Cl)cc1Cl	17	50*	48*	60*	39	43	56*	66*	tim10 confirm=44*
O=C(COc1cccc(NC(=O)c2cccs2)c1)c1ccc(F)cc1	18	46*	62*	53*	-8	15	40*	76*	tim10 confirm=-16
Oc1ccc(N=Nc2ccccc2)o1	9	67*	18	68*	0	32	67*	75*
CN1C2CCC1/C(=C\c1ccccc1)C(=O)/C2=C\c1ccccc1	-9	47*	45*	53*	12	33	36*	55*	tim10 confirm=23

Bioassay records deposited in PubChem by several laboratories.
